# The list is not random: actives were taken first. Their share in the collection is about 17%.
# HT1080NT lethal: kills 2HG-producing HT-1080-NT fibrosarcoma cells. HT-1080-NT fibrosarcoma viability, CellTiter-Glo ATP luminescence, 48 h. Potency, µM (series often up to 46.1 µM), without a hit: top-dose activity, negative = less viability, actives largely listed as cytotoxic. 360,000 tested, 1.6% active;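 note: NT is the 2HG producing partner of a matched IDH1 knockdown line; 0% = DMSO-treated cells and -100% = media-only wells without cells; nearly all actives have a fitted effect of over 55% in size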
#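 HT-1080-NT; 750 cells/well; 5% FBS RPMI; 48 h compound, 37 degrees C; CellTiter-Glo luminescence; curve fitting and curve-class assignment.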
# HepG2 viability: HepG2 cytotoxicity, counter-screen for TGF-b inhibitors | HepG2 CAGA-GFP viability, ATP luminescence, 18 h | Potency, µM (top dose mostly 46.1 µM), for the others: top-dose activity change, negative = cytotoxicity, actives largely listed as cytotoxic | 410,000 tested, 0.76% active | AID 588856
#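 HepG2 CAGA-GFP cells (1000/well, DMEM with 1% FBS) received compound, then TGF-beta at 500 pg/mL final, and were incubated 18 hours at 37 degrees C. Viability was read by CellTiter-Glo luminescence. Media-only wells were set as complete cell-killing and DMSO as no toxicity.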
# HT1080 IDH1KD tx: toxicity to HT-1080 IDH1 knockdown cells (counter line). 360,000 tested, 2% active. HT-1080 IDH1 knockdown viability, ATP luminescence, 48 h. Potency, µM (titrated, usually from 46.1 µM), inactives show at the highest dose activity, negative = toxicity, hits mostly cytotoxic;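 note: 0% = DMSO wells and -100% = cell-free medium wells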
#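 Assay cells: HT-1080 with IDH1 knockdown, 750 per well, RPMI/5% FBS. Exposure: 48 h at 37 °C following 2 h pre-incubation. Read: CellTiter-Glo luminescence; fitted concentration-response, curve class assigned.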
# TDP1 cell CPT: DT40-hTDP1 cell growth loss with CPT. chicken DT40 Tdp1-/-;hTDP1 cells + 20 nM CPT, ATP luminescence, 48 h. Potency, µM (series often up to 46.2 µM), for inactives: top-dose activity change, negative = growth inhibition, hits mostly inhibitors. 420,000 tested, 12% active; note: % is set by controls: 0 for no effect and ±100 for the full control effect; nearly all actives have a fitted effect of over 55% in size
#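 Cell growth measured by CellTiter-Glo luminescence after a minimum 48 h, 37 C compound exposure with 20 nM CPT in Tdp1-knockout DT40 cells stably expressing hTDP1, seeded 400/well; qHTS titration format.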
# TGFb SMAD3 inh: inhibitors of TGF-b signaling. HepG2 CAGA-GFP TGF-b/SMAD3 reporter, GFP fluorescence, 18 h; TGF-beta stimulated, 500 pg/mL final. Potency, µM (titrated, usually from 46.1 µM), inactives show at the highest dose activity, negative = inhibition, usual class: inhibitors. 410,000 tested, 1.2% active. AID 588855; note: % is set by controls: 0 for no effect and ±100 for the full control effect; nearly all actives have a fitted effect of over 65% in size
#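 TGF-beta reporter screen: HEPG2 CAGA-GFP, 1% FBS, 500 pg/mL TGF-beta final, 18 h; per-cell GFP summed per well; curves fitted and categorized by class.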
# DT40 TDP1 no CPT: qHTS for Inhibitors of human tyrosyl-DNA phosphodiesterase 1 (TDP1): qHTS in cells in absence of CPT; DT40 Tdp1-/- hTDP1 cells, no CPT, ATP luminescence, 48 h; Potency, µM (highest dose often 46.2 µM), for the others: at the top dose activity change, negative = growth inhibition, actives largely listed as inhibitors; 420,000 tested, 15% active; AID 686978, 2013; note: % is set by controls: 0 for no effect and ±100 for the full control effect; nearly all actives have a fitted effect of over 55% in size
#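 Cells were dispensed at 400 per well, compounds added by pin tool, plates incubated ≥48 hr at 37 °C, then CellTiter-Glo added for 30 min at room temperature before luminescence reading. Line: DT40 Tdp1-/- complemented with hTDP1; camptothecin omitted.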
# The depositor's hits bear a star; u = inconclusive; x = not tested or not shown. Calls come from the whole dose curve; as a rule, active = well fitted curve in the direction sought with a large enough effect; inconclusive = small, poorly fitted or top-dose-only effect, or another doubt; inactive = no such curve, though single readings can be large; an effect the other way counts as inactive or inconclusive. Potency is the fitted concentration of half-maximal effect.
SMILES,HT1080NT lethal,HepG2 viability,HT1080 IDH1KD tx,TDP1 cell CPT,TGFb SMAD3 inh,DT40 TDP1 no CPT
Cc1nn(-c2ccccc2)c(C)c1/C=C1\C(=O)N(C)C(=S)N1C,-19%,-16%,-21%,u,-19%,16µM*
Cc1nc([N+](=O)[O-])c(Sc2nc3ccccc3n2C)n1Cc1ccccc1,-8%,-131%,u,u,u,5.2µM*
CCOC(=O)C1CCCN(Cc2nc(N)nc(Nc3ccc(Cl)cc3)n2)C1 (stereo not drawn),-11%,0%,-14%,u,15%,16µM*
COc1ccc(CNC(=O)COc2ccc(OC)cc2)cc1,13%,1%,7%,-4%,-5%,6%
CCCn1c(SCC(=O)OCC)nc(C(F)(F)F)cc1=O,9%,2%,12%,0%,10%,-9%
Cc1ccc(NC(=O)C2=C(C(=O)O)CCCC2)cc1Br,17%,-5%,8%,32%,-3%,5%
CCCSc1ccc([C@@H]2[C@@H]3C(=O)N(C)C(=O)[C@@H]3[C@]3(C(=O)OC)CCCN23)cc1OC,0%,-3%,1%,18µM*,-21%,u
C=CCn1c(=O)c2c(nc(-c3ccccc3)n2C)n(C)c1=O,x,x,x,-27%,x,0%
COc1cc(C(CCN2CCCC2)c2c(OC)cc(OC)c3c2OC(=O)CC3c2ccc(N(C)C)cc2)cc(OC)c1OC (stereo not drawn),x,9%,x,x,-12%,x
C/C(CCC(C)C)=N\Nc1cc(C)c2ccccc2n1,-9%,-16%,-1%,10µM*,u,7.3µM*
Cc1ccc(CNC(=O)C2CCCN(Cc3cnn(-c4ccccc4)c3-n3cccc3)C2)cc1 (stereo not drawn),1%,3%,3%,21µM*,-16%,21µM*
COc1ccc(CSc2cccc3cccnc23)cc1[N+](=O)[O-],-2%,-9%,-1%,u,u,16µM*
C/C(Cl)=C\Cn1c(O)c(N=NC(N)=S)c2cc(Br)ccc21,u,-65%,u,1.3µM*,u,1.6µM*
CC(=O)c1ccc(NC(=O)CSc2nc(=O)n3cccc(C)c3n2)cc1,17%,-5%,2%,-22%,12%,-29%
Cc1cc(C)c(Cn2c(=O)n(-c3ccccc3Cl)c(=O)c3c(C)c(C(=O)N(C)C)sc32)c(C)c1,x,-14%,x,-5%,-18%,-2%
Nc1ccc2c(c1)C=C/C2=C\c1ccccc1,x,-28%,x,3%,3%,u
Cc1ccc(N2CCN(C(=O)Nc3cn(CC(C)C)c(=O)c4ccccc34)CC2)c(C)c1,x,-41%,x,10µM*,-27%,10µM*
O=C(Oc1oc(-c2ccco2)nc1C=Nc1ccc(Cl)cc1)c1ccco1,-7%,1%,-3%,10µM*,-3%,9.2µM*
CCCNC(=O)c1ccc(N2CCC3(CC2)CC(c2cccc(Br)c2)=NO3)c([N+](=O)[O-])c1,-13%,5%,-14%,6.5µM*,5%,8.2µM*
Cc1cc(OCC(=O)N(C)Cc2ccccc2)ccc1Cl,-12%,-21%,-15%,-9%,1%,u
O=C(CCCn1c(=O)c2cccn2c2ccccc21)Nc1cccc(Cl)c1,x,-37%,x,u,x,18µM*
Cc1cc2nc(-c3cccc(Br)c3)c(CC3CCCCC3)n2c(C)c1Br,3%,x,-15%,-24%,x,u
CCCCCCOc1ccc(C(CC(N)=O)C(=O)O)cc1 (stereo not drawn),3%,9%,10%,21%,u,-2%

# High-throughput results from PubChem.
